A selection: hits, their analogues and other compounds. The true share with any hit is near 2.6%.
PMP22 txn: modulators of PMP22 gene transcription in S16 Schwann cells | S16 Pmp22-F2sN Schwann cells, FLuc/NLuc coincidence luminescence, 24 h | Potency, µM (series often up to 57.5 µM), for inactives: at the highest dose activity change, negative = inhibition, usual class: inhibitors | actives 2% (n = 43,000); active means clear falling dose curves in both reporters; inconclusive means both reporters move, but less clearly or upward; inactive means either reporter flat; the % is the NLuc reporter signal
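Schwann cells carrying the coincidence reporter were exposed to library compounds for 24 h at 37C, then lysed and read for FLuc and, after quenching, NLuc luminescence on a CCD imager.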
S16 viability: toxic to S16 Pmp22-F2sN Schwann cells. S16 Pmp22-F2sN Schwann cells (luciferase reporters placed in the Pmp22 gene) viability, CellTiter-Glo, 24 h. Potency, µM (titrated, usually from 57.5 µM), for inactives: top-dose activity change, negative = cytotoxicity, actives largely listed as cytotoxic. actives 0.48% (n = 43,000); further: nearly all actives have a fitted effect of over 65% in size
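Seed 500-1,000 S16 Pmp22-F2sN cells per well in phenol-red-free DMEM with 10% heat-inactivated FBS; pin-add 23 nL compound; incubate 24 h at 37C; add CellTiter-Glo, wait 15 min protected from light; read luminescence.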
pS6 MEF inh: reduces mTORC1 signaling in Tsc2 and p53 null MEF cells; Tsc2-/- p53-/- MEF, phospho-rpS6 immunofluorescence/PI, 24 h; Potency, µM (doses to about 38.3 µM), inactives show top-dose activity change, negative = inhibition, actives largely listed as inhibitors; actives 0.78% (n = 44,000); AID 493208;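 further: plate controls were DMSO for no effect and rapamycin for full effect; nearly all actives have a fitted effect of over 50% in size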
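Tsc2-/-, p53-/- MEFs (empty-vector stable line) in DMEM + 10% FBS were treated with compounds 24 h at 37 degree Celsius, fixed, and immunostained for phospho-rpS6 (Alexa-488) with propidium iodide counterstain. Laser-scanning cytometry gave % positive cells, normalized against 7.5 nM rapamycin and DMSO.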
SKOV3 invasion: ovarian cancer metastasis inhibition, 3D TME model; SKOV3ip1-GFP adhesion/invasion on 3D omental model, fluorescence; Potency, µM (series often up to 45.8 µM), without a hit: at the highest dose activity change, negative = inhibition, most hits filed as inhibitors; actives 0.1% (n = 46,000); AID 1963576;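 further: plate controls were DMSO wells for no effect and tomatine positive control wells for full effect; nearly all actives have a fitted effect of over 65% in size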
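Primary human omental fibroblast/mesothelial 3D culture pre-formed 48 h. SKOV3ip1-GFP cells added with compounds (0.36-46 umol/L), incubated 2 h RT/16 h 37 C, fixed; GFP cells quantified at 488/509 nm.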
* = called active by the depositor; i = inactive; ? = inconclusive; nt = no result shown; [ ] = remark or other dose. Unless noted, the call rests on the fitted dose curve; in most records, active means well fitted curve in the direction sought with a large enough effect; inconclusive means small, poorly fitted or top-dose-only effect, or another doubt; inactive means no such curve, though single readings can be large; an effect the other way counts as inactive or inconclusive. Unless noted, on the % scale 0 is the no-effect control and ±100 the full control effect; potency means the concentration at half of the fitted maximal effect.

SMILES	PMP22 txn	S16 viability	pS6 MEF inh	SKOV3 invasion
Cc1cc(Cl)ccc1NC(=O)CN1C(=O)C(=O)c2ccccc21	?	?	10µM*	-7%
COc1cc(-c2noc(-c3ccc(NCc4cccnc4)c([N+](=O)[O-])c3)n2)cc(OC)c1OC	7.1µM*	-8%	0%	i
Cc1ccc(CN(Cc2ccco2)C(=O)COc2ccc(C)c(C)c2)cc1	-88%	-8%	-12%	i
CC1(C)CC(=O)c2c(C(F)(F)F)nn(-c3ccc(C(N)=O)c(NC4CCC(O)CC4)c3)c2C1 (stereo not drawn)	nt	nt	nt	-5%
CCS(=O)(=O)c1ncc(Cl)c(C(=O)Nc2c(C(=O)Nc3cccc(C)c3)oc3ccccc23)n1	3.2µM*	2.2µM*	?	-8%
CN[C@@H]1C[C@H]2O[C@@](C)([C@H]1OC)n1c3ccccc3c3c4c(c5c6ccccc6n2c5c31)C(=O)N[C@H]4O	nt	nt	nt	-19%
CCOC(=O)COc1ccc(/C=C(\C#N)c2nc3ccc(C)cc3[nH]2)cc1OC	8.9µM*	8.9µM*	-6%	-7%
Cc1ccc2c(c1)C(=O)C(=O)N2Cc1ccc(OC(C)C)cc1	2.3µM*	?	?	-7%
COc1cccc(Cn2c(NCc3ccc(C)cc3)nc3c2c(=O)n(C)c(=O)n3C)c1	-24%	-6%	-7%	2%
COc1cccc(Nc2sc(C(=O)c3ccc(F)cc3)c(N)c2C(=O)NCc2ccc(Cl)cc2)c1	-42%	1%	-6%	4%
CCOc1ccc(CNC(=O)c2ccc(NC(=O)N3CCCCc4ccccc43)cc2)cc1	-21%	?	1%	4%
CCCOc1cccc(C(=O)Nc2cccc(NC(=O)c3ccc(Cl)cc3Cl)c2)c1	-10%	?	10%	-7%
COc1ccc(-c2ccc3c(N4CCOCC4)nc(N4C[C@@H](C)O[C@@H](C)C4)nc3n2)cc1CO	nt	nt	nt	-5%
COc1ccc(CC(=O)NCC(c2cccs2)S(=O)(=O)c2ccc(F)c(C)c2)cc1 (stereo not drawn)	-10%	17%	-13%	-4%
Cc1ccccc1Oc1nc2ccccn2c(=O)c1/C=C(\C#N)c1nc2ccccc2[nH]1	20%	5%	9.3µM*	19%
CCN1CCN(c2cc(C)c3cc(NC(=O)c4ccc(OC)c(OC)c4)ccc3n2)CC1	?	20µM*	?	0%
Cc1ccccc1NC(=O)c1c(NC(=O)C(F)(F)F)sc2c1CCCCC2	12µM*	?	7%	i
CCCCn1c(=O)c2oc3ccccc3c2n(CC(=O)Nc2cccc(Cl)c2)c1=O	-20%	8%	5%	i
CCOc1ccccc1NC(=O)N(Cc1ccc(F)cc1)C1CCN(CC)CC1	-10%	11%	15µM*	-9%
Cc1ccc(Nc2nc3nonc3nc2Nc2cccc(C(F)(F)F)c2)cc1Cl	7.6µM*	11µM*	?	-16%
COc1ccccc1N1CCN(c2ncc3c(n2)CCN(Cc2ccccc2F)C3)CC1	0%	-3%	7%	-2%
CCN1CCC(N(Cc2ccc3c(c2)OCO3)C(=O)Nc2ccccc2OC)CC1	8%	1%	-17%	1%
Cc1oc2ccc(O)c(CN3CCCC(C)C3)c2c1C(=O)Nc1ccccc1 (stereo not drawn)	-19%	-3%	15µM*	3%
Cc1cc(CS(=O)(=O)c2ccccc2)cc(OCc2ccc(CN3CCC[C@H]3CO)cc2)c1	nt	nt	nt	29%
COc1ccc(CNC(=O)C2CCN(c3nc4ccc(C)cc4[nH]3)CC2)cc1	-2%	0%	13µM*	-5%
CCOC(=O)c1ccc(N2C(=O)c3n[nH]c(-c4ccco4)c3C2c2ccc(F)cc2)cc1 (stereo not drawn)	?	?	0%	i
COc1ccc(Cl)cc1C1CC(=O)Nc2cc3c(cc21)OCCO3 (stereo not drawn)	2.5µM*	?	?	-8%
Cc1ccc2nc(N(Cc3cccnc3)C(=O)CCS(=O)(=O)c3ccccc3)sc2c1	?	18µM*	-5%	39%
Oc1ccc(OCc2ccccc2)cc1	nt	nt	nt	4%

Compound activity deposited in PubChem BioAssay by National Center for Advancing Translational Sciences (NCATS).
